Screens deposited in PubChem BioAssay by The Scripps Research Institute Molecular Screening Center.
The list is not random: actives were taken first. Their share in the collection is about 2.3%.
M1 ag parental – M1 agonist counterscreen hit in parental CHO-K1 cells; Fluo-8 calcium fluorescence; scaled to maximal ATP response, vehicle zero; activation, % at 3 µM; 360,000 tested, 0.48% active; in the data active = activation above about 15%;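 note: untransfected CHO-K1 host cells lacking M1 receptor as counterscreen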
CHRM1 antagonist – blocks human M1 muscarinic receptor. AID 588852. inhibition, % at 3 µM. P11229. CHO-K1 hM1, Fluo-8 calcium fluorescence, ACh EC80 antagonist. 360,000 tested, 1.3% active;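 active = percent inhibition above its own plate's cutoff, namely the mean of that plate's compound wells plus 3 SD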;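 note: peak over basal fluorescence ratio during 140 s after agonist addition; 0% = ACh EC80 plus DMSO and 100% = DMSO alone without agonist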
Target sequence (P11229 whole entry, looked up): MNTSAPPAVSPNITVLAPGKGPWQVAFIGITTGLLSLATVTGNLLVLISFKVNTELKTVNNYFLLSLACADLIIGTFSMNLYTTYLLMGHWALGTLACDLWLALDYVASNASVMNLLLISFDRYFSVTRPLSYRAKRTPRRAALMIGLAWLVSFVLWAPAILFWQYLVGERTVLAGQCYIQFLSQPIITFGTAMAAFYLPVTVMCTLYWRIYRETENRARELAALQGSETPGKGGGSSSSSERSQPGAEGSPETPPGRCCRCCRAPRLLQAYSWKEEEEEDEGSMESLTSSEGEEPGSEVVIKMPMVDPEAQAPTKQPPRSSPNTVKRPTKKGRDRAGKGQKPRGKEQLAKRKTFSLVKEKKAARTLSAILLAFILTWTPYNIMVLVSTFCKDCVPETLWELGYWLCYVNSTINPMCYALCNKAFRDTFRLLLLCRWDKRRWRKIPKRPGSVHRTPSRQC
CHO-K1 Ca PAM – nonselective activator or artifact in parental CHO-K1 calcium assay; ATP EC20, Fluo-8 calcium fluorescence; 0% at ATP EC20, 100% at ATP max; activation, % at 3 µM; 360,000 tested, 0.02% active;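 active = activation above the run cutoff, the mean activation of all test compounds plus 3 SD, cut at about 40% in these data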;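 note: peak over basal fluorescence ratio in a 140 s read after ATP addition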
CHRM1 PAM – potentiates human M1 receptor response to acetylcholine. CHO-K1 hM1, Fluo-8 calcium fluorescence, ACh EC20; 0% = ACh EC20, 100% = maximal ACh. activation, % at 3 µM. 360,000 tested, 0.088% active. AID 588819; in the data active = activation above about 19%, passing the limit was not always enough
M1 ag – activates human CHRM1 receptor. P11229. CHO-K1 hM1, Fluo-8 calcium fluorescence, agonist mode; 0% DMSO, 100% acetylcholine EC100. activation, % at 3 µM. 360,000 tested, 0.33% active. AID 588814;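 active = activation above the run's mean compound activation plus 3 SD, cut at about 16% in these data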;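 note: peak over basal fluorescence ratio within a 140 s kinetic read after compound addition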
CHO-K1 Ca antag – nonselective inhibitor or artifact in parental CHO-K1 cells; 360,000 tested, 0.6% active; inhibition, % at 3 µM; ATP-induced calcium, Fluo-8 fluorescence;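 active = inhibition above a per-plate cutoff, the plate's mean sample inhibition plus 3 SD, cut at about 24% in these data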;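 note: 0% = DMSO plus EC80 ATP and 100% = DMSO alone without ATP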
Active calls of the source: *; / = no result given.

SMILES	M1 ag parental	CHRM1 antagonist	CHO-K1 Ca PAM	CHRM1 PAM	M1 ag	CHO-K1 Ca antag
CC(NC(=O)C1CCCN1C(=O)OC(C)(C)C)C(=O)OCc1ccccc1 (stereo unspecified)	0	1	1	-2	-2	-4
COc1ccc(N2CCN(CCNC(=O)Nc3ccc(C)c(Cl)c3)CC2)cc1	18*	-14	-8	11	-1	-12
Cc1cccc(C)c1NC(=O)[C@@]1(CC(=O)O)CC(/C=C/c2ccccc2)=NO1	0	-21	16	10	-3	-11
CCC(=O)c1ccc(OCC(=O)OCC(=O)Nc2cccc(S(=O)(=O)N3CCCC3)c2)cc1	6	3	4	-4	-4	-15
CCN(c1ccccc1)S(=O)(=O)c1cc(C(=O)Nc2ccc(F)c(F)c2)ccc1F	13	33*	0	-21	0	20
CN1CCC(=NNc2ncnc3sc4c(c23)CCCC4)CC1	0	13	-6	-3	-8	27*
COC(=O)[C@H](Cc1c[nH]c2ccccc12)NC(=O)Nc1ccccc1OC	6	-5	15	0	-1	-9
O=S(=O)(NCCCCCNS(=O)(=O)c1ccccc1)c1ccccc1	4	-11	-9	-5	4	24*
CCOc1ccc(NCc2cccn2-c2nnc(N3CCC(C(=O)NCCCN4CCCCC4CC)CC3)s2)cc1 (stereo unspecified)	0	88*	-1	-23	-5	-14
COc1cc(/C=N/NS(=O)(=O)c2ccccc2)c(OC)c(OC)c1	16*	-13	11	7	-4	-4
O=C(Cc1cccs1)NCc1cccc(F)c1	0	-13	10	9	-8	0
Clc1ccc(Cn2cccn2)cn1	0	-4	6	6	-5	-16
CCCCCC1CC(=O)NC1(C(=O)OCC)C(=O)OCC (stereo unspecified)	3	40*	-8	-23	-1	0
COc1ccc(-c2cc(C(F)F)n3ncc(C(=O)N4CCSCC4)c3n2)cc1	-1	27*	-6	-9	-5	15
Cc1ccc(NS(=O)(=O)c2ccc(C(=O)N3CCCC(C(F)(F)F)C3)cc2)cc1 (stereo unspecified)	39*	17	-10	-6	45*	9
Cc1cc(=O)[nH]c(SCc2cccc(Br)c2)n1	1	-43	3	3	0	-5
O=C(C(=O)N1CCOCC1)c1cn(CCOc2ccccc2)c2ccccc12	5	-1	5	3	-7	-5
O=C(Cn1c(-c2ccccn2)nc2ccccc21)N/N=C/c1cccnc1	4	-6	0	2	-2	-3
Cc1ccc(Nc2nc3nonc3[nH]c2=O)cc1Cl	0	13	-13	-16	1	30*
CCOC(=O)c1cn(-c2c(C)n(C)n(-c3ccccc3)c2=O)c2c(F)c(F)c(F)cc2c1=O	1	-9	19	6	-5	-5
CCc1noc(C)c1C(=O)OCC(=O)Nc1nc(-c2ccc(F)c(F)c2)cs1	5	42*	4	-22	-2	-11
COc1ncnc2c1ncn2CCCNCc1ccc(C)o1	1	-11	22	2	-7	-14
O=S(=O)(c1ccccc1C(F)(F)F)N1CCN(c2ncnc3sccc23)CC1	17*	29*	-12	-19	0	-2
COC(=O)c1c(N)nc(C)n1-c1ccc(OC)cc1	0	6	-6	-1	-2	25*
CCOC(=O)C1CCCN(C(=O)c2ccc(CS(=O)(=O)c3ccc(C)cc3)o2)C1 (stereo unspecified)	1	30	13	-31	56*	-8
SMILES	M1 ag parental	CHRM1 antagonist	CHO-K1 Ca PAM	CHRM1 PAM	M1 ag	CHO-K1 Ca antag
CCCCN1C(=O)C(=O)N(CC(=O)Nc2cc(Cl)ccc2OC)C1=O	1	-19	-2	28*	1	-20
CCOC(=O)C1CCCN(C/C=C/c2ccccc2)C1 (stereo unspecified)	0	56*	-16	-27	-11	4
O=C(NCc1ccc2c(c1)OCO2)C(=O)Nc1cc2c3c(c1)CC(=O)N3CCC2	0	-8	-12	11	-2	-3
O=C(NCC1COc2ccccc2O1)C1CCCN(S(=O)(=O)c2cccc3cccnc23)C1 (stereo unspecified)	1	-1	2	8	1	25*
CC1CCC(C(C)C)C(OC(=O)C[n+]2cc(-c3ccc(Cl)cc3)n3c2CCCCC3)C1 (stereo unspecified)	1	75*	19	-35	-14	4
CCOc1ccccc1N1CCN(C(=O)c2cc(S(=O)(=O)N3CCCCC3)ccc2C)CC1	6	31*	-15	-16	-2	5
Cc1c(C(=O)NCc2ccccc2C(F)(F)F)sc(=O)n1Cc1ccccc1C#N	2	-12	6	3	-10	7
C[C@H](NC(=O)c1nc[nH]c1C(=O)NCC(=O)OCc1ccccc1)C(=O)OCc1ccccc1	7	32	0	-11	-3	1
Cc1noc(C)c1NC(=O)N(C)C[C@H]1OCc2cnnn2CCCC(=O)N([C@H](C)CO)C[C@H]1C	0	-21	13	27*	5	-5
CCCNC(=O)C1(C)CCN(CCS(=O)(=O)c2ccc(C)cc2)C1 (stereo unspecified)	1	-18	19	7	-3	-9
CN1CCC(=C2c3ccccc3C(O)c3ccccc32)CC1 (stereo unspecified)	0	100*	9	-35	-11	-10
CCOc1ccccc1NC(=O)c1cc(=O)[nH]c2ccc(S(=O)(=O)N3CCOCC3)cc12	0	-4	6	4	-3	-21
CC(=O)c1c(C)[nH]c(C(=O)CSc2ccc(F)cc2)c1C	15*	33*	-12	-19	5	11
CCOC(=O)c1cc(C)n(CCCN2CCOCC2)c1C	1	35*	-5	-19	-7	-11
CC(C)CNC(=S)N1CCC(c2nc(-c3ccc(F)cc3)no2)CC1	12	33*	-10	-15	-4	15
CC(=O)c1ccc(NC(=S)N(CCCN(C)C)Cc2ccccc2)cc1	11	44*	5	-21	-4	2
CCCn1c(N)c(N(CCOC)C(=O)CSCC(=O)Nc2ccc(OC)cc2)c(=O)[nH]c1=O	1	-13	-21	10	1	5
CC(=O)N(c1cc(C)ccc1C)c1ccccc1[N+](=O)[O-]	0	1	-9	13	6	-4
c1ccc(CNc2nc(NCCOc3ccccc3)c3sccc3n2)cc1	35*	43*	-9	-28	19*	28*
COc1ccc2nc(SCC(=O)NC3(C#N)CCCCC3)[nH]c2c1	1	-10	21	6	-2	-16
COc1ccccc1C(=O)NCCC(=O)NNC(=O)Cn1ccc(C(F)(F)F)n1	0	-11	-3	11	1	3
